Screening results: PubChem, Center for Chemical Genomics, University of Michigan
Dicer processing – inhibitors of human Dicer processing of pre-microRNA. Q9UPY3. cat-ELCCA pre-miR-21 Dicer processing, chemiluminescence; active compounds read high. z-score at 25 µM. 6% of 47,000 active; in the data active means z-score above about 3, passing the limit was not always enough;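 further: plate controls were vehicle for no effect and no enzyme for full effect; higher signal means more uncleaved substrate so more Dicer inhibition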
Numbers without * were called inactive. This excerpt belongs to a sample that is enriched for hits.

SMILES	Dicer processing
Cc1cc(=O)[nH]n(-c2ccccc2)c1=O	1.96
Cc1ccccc1NC(=O)/C=C/C(=O)O	-0.63
CCOC(=O)CSc1nc(C)c2cc(C)c(C)cc2n1	2.42
COc1cccc(OCc2nc(-c3ccc(Cl)cc3)no2)c1	-3.57
Nc1ccc(-c2nc3cc(N)ccc3o2)cc1	-0.37
NC(=O)CSc1nnc2ccccn12	0.34
CCN(CC)c1ncnc2c1sc1nc(C)c3c(c12)CC(C)(C)OC3	-0.79
CSc1ccc(CN2CCN(S(=O)(=O)c3ccc(C)cc3)CC2)cc1	-2.06
COc1nc2c(c(-c3ccc(C(F)(F)F)cc3)c1C#N)CCc1ccccc1-2	-1.77
Cc1ccc(S(=O)(=O)Oc2cc(C)ccc2C)cc1	-0.61
COC(=O)c1nc2c(C)cccn2c1F	3.08*
CCOC(=O)c1sc(=S)n(-c2ccc(OC)cc2)c1C	4.18*
COc1ccc(C(O)c2nccn2C)cc1OC (stereo unspecified)	3.51*
C#CC(CC)(CC)NC(=O)/C=C/c1ccccc1	0.35
Cc1ccc(NC(=O)c2ccccc2N)c(N)c1	-1.66
O=C(Cn1c(=O)oc2ccccc21)Nc1nnc(SCC(=O)c2ccccc2)s1	2.03
O=c1[nH]c2c(F)cccc2c(O)c1-c1ccccc1	-0.48
O=c1c(Oc2ccccc2Br)c(C(F)(F)F)oc2cc(O)ccc12	1.03
COc1ccc(Br)cc1/C=C(\C#N)C(N)=O	1.13
Cc1cc(OC(=O)c2ccco2)nc(SCc2c(Cl)cccc2Cl)n1	-1.31
O=C(/C=N/Nc1ccccc1)Nc1ccccc1C(=O)O	-0.14
CN(n1cnc2ccccc2c1=O)S(C)(=O)=O	3.02*
COc1ccc(CCN2CN=C(Nc3nc4ccccc4s3)NC2)cc1OC	-0.13
Cc1ccc(Cc2c(C)nc(N3CCCC3)[nH]c2=O)cc1	0.86
Cc1csc(-c2cn(C(C)C)c(=O)n(Cc3ccccc3)c2=O)n1	-0.87
SMILES	Dicer processing
O=c1c2cccnc2ncn1CCCN1CCOCC1	-0.31
COc1ccccc1NC(=O)Nc1sccc1-c1nc2ccccc2s1	7.11
Cc1ccc(C)n1-c1ccc(Cl)c(C(=O)O)c1	8.24*
Cc1cc(C)c2[nH]c(C)c(CN(C)C3CCCCC3)c(=O)c2c1	0.37
CCOC(=O)NNC(=S)Nc1ccccc1	1.56
O=C(Oc1ccc(Cl)c2cccnc12)N1CCOCC1	-1.06
COc1cc(C2SCCS2)cc(Br)c1OS(=O)(=O)c1ccc(C)cc1	-7.86
Clc1cccc(Nc2nc(-c3ccncc3)nc3ccccc23)c1	2.6
COC(=O)C1=C(C)Nc2nc3ccccc3n2C1c1cc(F)cc(F)c1 (stereo unspecified)	-0.6
Cc1ccc(C2CC(C(F)(F)F)n3nc(C(=O)NC(C)C)cc3N2)cc1 (stereo unspecified)	-0.35
N#C/C(=C\NCc1cc(C(F)(F)F)cc(C(F)(F)F)c1)S(=O)(=O)c1ccc(Cl)c(Cl)c1	-1.68
COc1ccc(C(c2ccc(N(C)C)cc2)c2ccc(N(C)C)cc2)c(C)c1C	3.2*
CC12CN3CC(C)(CN(C1)C3c1c(O)ccc3ccccc13)C2 (stereo unspecified)	0.38
Cc1ccc(C(=O)OCC(=O)C(C)(C)C)cc1N1C(=O)c2c(C)nc3ccccc3c2C1=O	3.22*
CCOc1ccc(C2C(C(=O)OCc3ccccc3)=C(C)N=C3SC(C)C(=O)N32)cc1OCC (stereo unspecified)	-0.38
COc1ccc(Sc2nc(C)c(-c3csc(C)n3)cc2C#N)cc1	-1.87
COc1ccc(C2CC(=O)C3=C(C2)Nc2ccccc2NC3c2cccc3ccccc23)cc1 (stereo unspecified)	-1.35
CCOC(=O)C1=C(Nc2ccc(OC(=O)Nc3ccccc3)cc2)C(=O)N(C(C)(C)C)C1	1.38
O=C(Nc1cc(C(F)(F)F)ccc1Cl)C(=S)N1CCOCC1	-0.41
O=C1NC(=S)C(Nc2ccccc2)S1 (stereo unspecified)	2.37
O=C1C(=O)N(CCCN2CCOCC2)C(c2ccccc2)/C1=C(\O)c1ccc(Br)cc1 (stereo unspecified)	2.31
O=C(O)CCCNc1nc(Cl)nc(N2CCOCC2)n1	4.72*
O=C(Cn1nc2sc3ccccc3n2c(=O)c1=O)c1ccc(Cl)cc1	7.1
O=S(=O)(Nc1ccc(O)c(Cl)c1)c1cccs1	-0.89
Cc1ccc(NC2=CC(=O)CC(C)(C)C2)cc1C	3.47*
SMILES	Dicer processing
N#C/C(=C\N1CCN(C(c2ccccc2)c2ccccc2)CC1)S(=O)(=O)c1ccccc1	-1.89
COc1ccc(NC(=O)c2ccc(C)cc2N)c(N)c1	-0.73
COc1ccc(/C(C)=N/OC(=O)c2cc(OC)c(OC)c(OC)c2)cc1CSc1ccccn1	-0.4
COc1ccc(OCc2nnc3n2N=C(c2ccc(C)cc2)CS3)cc1	1.64
CSC1=N/C(=C\N(C)C)C(=O)N1CCOc1ccc(Cl)cc1	3.34*
COc1ccccc1-c1nnc(SCC(=O)c2ccc(Cl)cc2)n1C	-1.32
CCOC(=O)c1c(C)csc1NC(=O)/C(C#N)=C/c1ccc(O)cc1	0.68
Cn1c(=O)[nH]c(=O)c2c1nc(NCc1ccccc1)n2CC(O)COc1cccc2ccccc12 (stereo unspecified)	1.35
CN1CCN(CC(O)Cn2c(N3CCOCC3)nc3c2c(=O)n(C)c(=O)n3C)CC1 (stereo unspecified)	-1.55
CC(C)c1c(O)nc(SCC(=O)N2CCc3ccccc32)n(-c2ccccc2)c1=O	-1.11
Fc1cccc(NC(=S)NN=C2CCCCCC2)c1	4.2*
Nc1nc(/C=C/c2ccccc2O)nc(-c2ccccc2O)n1	8.02
c1ccc(-c2cn3c4ccccc4n(CCN4CCOCC4)c3n2)cc1	4.11*
FC(F)(F)c1ccc(CSc2ncc(C(F)(F)F)cc2C(F)(F)F)cc1	-1.12
O=C(NC(=O)c1ccc(F)c(Cl)c1)Nc1ccc(F)cc1F	-1.34
CC1(C)Cc2nc3sc4c(NCc5ccccc5)ncnc4c3cc2CO1	2.61
Cc1ccc(/C(O)=C2/C(=O)C(=O)N(CC(C)C)C2c2cccnc2)cc1 (stereo unspecified)	-0.85
O=C(Nc1cc(C(F)(F)F)cc(C(F)(F)F)c1)Nc1cc2ccccc2s1	3.03*
S=C1N2CCN=C2SC2=NCCN12	0.82
CCOC(=O)c1cc(-c2ccccc2)n(-c2ccc(N3CCOCC3)cc2)c1C	4.28*
COc1cc(C(F)(F)F)c(C(=O)NCc2cc(Cl)ccc2Cl)cn1	-1.12
Cc1nc(-c2ccc3c(c2)OCC3)sc1C(=O)Nc1ccc2c(c1)OCCO2	-2.02
COc1ccc(-c2cnn3c(N)c(C#N)cnc23)cc1OC	2.78
Cc1ccc(OCCSc2nc(N)cc(N)n2)c(C(C)C)c1	4.87*
O=S(=O)(c1ccc(-c2cc(C(F)(F)F)on2)s1)N(Cc1ccccn1)Cc1ccccn1	0.08
SMILES	Dicer processing
O=C(CSc1nc2ccccc2nc1N1CCCC1)Nc1ccc(Br)cc1	2.3
c1ccc(CN2CCC(n3nnc4cccnc43)CC2)cc1	-0.05
Cc1[nH]c2ccccc2c1C(=O)CSc1nnc(Cc2cccs2)n1C	3.38*
CN(C)C(=O)N1CCN(S(=O)(=O)c2ccc(Cl)cc2)CC1	0.7
Oc1ccc(/C=N/N=C/c2ccc(O)cc2O)c(O)c1	1.45
O=C(CC1SC(=Nc2ccccc2)NC1=O)Nc1ccccc1Cl (stereo unspecified)	-0.66
Cc1cccc2nc(-c3ccc([N+](=O)[O-])cc3)cn12	-1.1
COCCCNC1=C(C#N)C(=O)NC(c2cccs2)S1 (stereo unspecified)	3.1*
CNC(=S)NNS(=O)(=O)c1ccc(C)cc1	-0.39
